Test results taken from PubChem BioAssay AID372 (MTDP, 2006).
Values joined by “and” are separate entries in the source; they are usually repeats but may differ in a detail not shown here. Equal entries are not always repeated. Among all 100,000 compounds or so, about 770 (0.77%) were called active. This is one part of a sample in which actives are shown more often than they occur. Unmarked numbers belong to inactive results. Rule as the data show it: active = inhibition above about 50%; inactive = the rest.

Biological target: Gag-Pol polyprotein (Human immunodeficiency virus type 1 group M subtype B (isolate HXB2)) (UniProt P04585)
Test: RNase H inhibition, HIV 1 Gag Pol polyprotein, FRET biochemical assay, screening (AID 372)
Conditions: HIV-1 RT RNase H, FRET RNA/DNA substrate fluorescence; at 10 µM; stronger effect = higher value

Compound | inhibition
CCc1nn(-c2ccccc2)c2nc(-c3ccccc3C)c3cc(OC)c(OC)cc3c12 | 13%
CCNC(=O)C(=O)Nc1ccccc1C | 5%
N#Cc1c(/N=C/c2cc(Br)ccc2Br)sc2c1CCCC2 | 15%
O=C(Nc1ccc2oc(-c3ccc(I)cc3)nc2c1)c1ccc2c(c1)OCCO2 | 15%
Cc1c(N2C(=O)S/C(=C\c3cccc([N+](=O)[O-])c3)C2=O)c(=O)n(-c2ccccc2)n1C | 59% (active)
CCOC(=O)C1=C(C)N=c2s/c(=C\c3ccc(-c4ccc(C)c([N+](=O)[O-])c4)o3)c(=O)n2C1c1ccc(OC)cc1 (centres undefined) | 21%
COc1ccc([N+](=O)[O-])cc1-c1ccc(/C=N/n2cnnc2)o1 | 57% (active)
CCOc1ccc(OCCCCOc2ccccc2C)cc1 | 18%
O=C(/C(=C/c1ccccc1)c1nc2ccccc2[nH]1)c1ccccc1 | 6%
COc1ccc(/C=C2\SC(=S)N(Nc3ccccc3)C2=O)cc1OC | 55% (active)
CCCCOc1ccc(C(=O)Nc2ccc3c(c2)C(=O)c2ccccc2C3=O)cc1 | 40%
O=C1NC(=O)N(Cc2ccco2)C(=O)/C1=C\c1ccc(-c2ccc([N+](=O)[O-])cc2)o1 | 17%
COc1ccc(C(=O)NC(=S)Nc2nc(-c3ccccc3)cs2)cc1Cl | 16%
N#Cc1c(N)c(C#N)c(-c2ccco2)c2c1CCCC2 | 4%
O=C(COc1cccc(Cl)c1)N/N=C\c1ccc(O)cc1 | 1%
CCOC(=O)c1ccc(N2C(=N)S/C(=C\c3ccc(N4CCOCC4)cc3)C2=O)cc1 | 15%
O=C1NC(=O)N(c2cccc(F)c2)C(=O)/C1=C/c1cccn1-c1ccc(Br)cc1 | 54% (active)
Cc1ccc(C)n1-c1ccccc1C(=O)O | 15%
O=C(Nc1ccc(NC(=O)c2cccc3ccccc23)cc1)c1ccccc1 | 6%
Cc1cccc(NC(=O)c2cc(Cl)ccc2Cl)n1 | 54% (active)
CCOC(=O)c1ccc(-c2ccc(/C=C3\C(=O)N(c4ccc(S(N)(=O)=O)cc4)N=C3C)o2)cc1 | 36%
N=C1/C(=C/c2ccc(-c3ccc(Cl)cc3Cl)o2)C(=O)N=C2SC(c3ccccc3)=NN12 | 2%
Oc1ccc(C=Nc2ccc(Cl)c(Cl)c2)cc1O | 17%
CCc1cc(CC)c(/C=N/O)c(CC)c1/C=N/O | 0%

Compound | inhibition
CC1CC(N(c2ccccc2)S(=O)(=O)c2ccc(Cl)cc2)c2ccccc2N1 (centres undefined) | 60% (active)
COc1cc([N+](=O)[O-])ccc1-c1ccc(/C=C2/C(=O)N(c3ccc(C)cc3)N=C2C)o1 | 6%
CCc1ccccc1NC(=O)c1nn2c(c1Cl)NC(c1ccc(C)cc1)CC2C(F)(F)F (centres undefined) | 9%
CCCOc1ccc(/C=C2\C(=O)N(c3ccc(S(N)(=O)=O)cc3)N=C2C)cc1OC | 6%
COc1ccc(OC)c(C(=S)N2CCOCC2)c1 | 11%
Cc1ccc(N=C2NC(=O)/C(=C\c3ccc(C)o3)S2)cc1 | 52% (active)
O=C(/C=C/c1ccccc1Cl)c1c(-c2ccccc2)c2cc(Br)ccc2[nH]c1=O | 49%
O=C(NCc1ccccn1)C(=O)Nc1ccc(F)cc1 | 12%
O=C(O)c1ccc(/C=N/Nc2ccc([N+](=O)[O-])cc2)cc1 | 10%
COc1ccc(Br)cc1/C=C1/SC(N2CCCCC2)=NC1=O | 14%
Cc1ccc(C(=O)NC(=S)Nc2ccc(Cl)cc2)cc1C | 3%
Cc1ccc(OCCCCNC(C)(C)C)c(C)c1 | 2%
COc1cc(OC)cc(C(=O)Nc2ccc3oc(-c4ccc(Br)cc4)nc3c2)c1 | 27%
Cc1nc(=O)c(-c2ccccc2)c(C)n1-c1ccc(C(=O)O)c(O)c1 | 0%
COc1ccc(-c2csc(/C(C#N)=C\Nc3cc(Cl)ccc3Cl)n2)cc1OC | 40%
O=C(Nc1ccc([N+](=O)[O-])cc1Cl)c1cccnc1 | 5%
O=C(O)CC1SC(=NC(=O)c2ccco2)N(c2ccccc2)C1=O (centres undefined) | 0%
Cc1ccc(NC(=O)CSc2nc3ccccc3s2)cc1C | 41%
CC(=O)Nc1ccc2oc(-c3ccc(Cl)cc3)nc2c1 | 9%
CC1=NN(c2ccc(S(N)(=O)=O)cc2)C(=O)/C1=C\c1ccc(-c2cccc(Cl)c2C)o1 | 67% (active)
N#C/C(=C/c1ccc(Cl)cc1)C(=O)Nc1cccc(Br)c1 | 15%
COc1ccc(C(=O)Nc2ccc(I)cc2Cl)cc1OC | 8%
COc1ccc(C(=O)Nc2ccc(NC(=O)c3ccc(OC)cc3)cc2)cc1 | 16%
Cc1ccc(P(=O)(c2ccc(C)cc2)C(C)(C)O)cc1 | 0%

Compound | inhibition
CCc1c(C)sc(NC(=O)c2ccc(OC)c(OC)c2)c1C(=O)OC | 16%
C[n+]1cccc(C(=O)NCCOC(=O)c2ccc(F)cc2)c1 | 0%
O=C(O)c1ccc(N/N=C/c2c(Cl)ccc(Cl)c2Cl)cc1 | 51% (active)
COc1ccccc1/C=C/C(=O)c1c(-c2ccccc2)c2cc(Br)ccc2[nH]c1=O | 57% (active)
O=C(CSc1nc2ccc(N3C(=O)c4ccccc4C3=O)cc2s1)Nc1ccc(Br)cc1 | 28%
Cc1cc(C)c(S(=O)(=O)N2CCCC2=O)c(C)c1 | 0%
CCN1CCn2c3c(c4cc(Br)ccc42)CCCC31 (centres undefined) | 7% and 3%
Cc1ccc(NC(=S)NC(=O)c2ccccc2Cl)cc1C | 11%
CC1=C(C(=O)OC2CCCCCC2)C(c2ccc(C)cc2)NC(=O)N1 (centres undefined) | 36%
CCCCOC(=O)C1=C(C)NC(=O)NC1c1ccc(Br)cc1 (centres undefined) | 23%
C=CCc1cccc2cc(C(=O)Nc3ccc(NC(C)=O)cc3)c(=O)oc12 | 10%
COc1cc(-c2nc3ccccn3c2/N=C/c2cccc([N+](=O)[O-])c2)ccc1O | 17%
O=C(/C=C/c1ccc(-c2ccccc2Br)o1)c1ccc(Cl)cc1 | 13%
COCCOC(=O)C1=C(C)NC(=O)NC1c1ccc(C)s1 (centres undefined) | 8%
O=C(Nc1cccc2ccccc12)ON=C1c2ccccc2-c2ccccc21 | 56% (active)
CCNC(=O)/C(C#N)=C/c1ccc(O)c(OCC)c1 | 6%
C=CCOCCN(CCOCC=C)C1=NS(=O)(=O)c2cc([N+](=O)[O-])ccc21 | 8%
CC(=O)Nc1ccc(C(=O)Nc2ccc(-c3nc4ccccc4[nH]3)cc2)cc1 | 3%
Cc1ccccc1OCCOc1ccc(Br)cc1/C=C1\SC(N)=NC1=O | 33%
CCN(CC)c1ccc(NS(=O)(=O)c2ccc(Cl)cc2)cc1 | 28%
Cc1cc2c(cc1C)CN(c1cccc(C(=O)N/N=C/c3ccc(O)c(O)c3)c1)C2 | 62% (active)
C=CCc1ccccc1OCCOc1ccc(Br)cc1/C=C(\C#N)C(N)=O | 60% (active)
Cc1ccc(-c2nc(N/N=C/c3ccccc3O)c3ccccc3n2)cc1 | 20%
Cc1ccc2cccc(OS(=O)(=O)c3cc(Cl)c(Cl)cc3Cl)c2n1 | 43%

Compound | inhibition
Cc1ccc(C(=O)NC(=S)Nc2cc(Cl)c(Cl)cc2Cl)cc1 | 40%
COc1ccc(OC)c(C2NC(=S)NC(C)=C2C(=O)OCCOc2ccccc2)c1 (centres undefined) | 50% (active)
COc1ccc(-c2nc3ccccc3o2)cc1NC(=S)NC(=O)c1ccccc1C | 53% (active)
Cc1ccc(OCC(=O)Nc2cc(C(F)(F)F)cc(C(F)(F)F)c2)cc1C | 0%
CCOc1cc(/C=N/NC(=O)C(=O)NCc2ccc(Cl)cc2)ccc1O | 1%
COc1ccc(-c2nc(-c3ccccn3)no2)cc1OC | 10%
Cc1ccc(C(=O)Oc2ccc(Cl)cc2C)cc1 | 2%
Cc1ccc(S(=O)(=O)Nc2cc(C)c(O)c(S(=O)(=O)c3ccc(C)cc3)c2)cc1 | 18%
COc1ccc(C(=O)N/C(=C\c2ccc(-c3cccc([N+](=O)[O-])c3)o2)C(=O)NCc2ccncc2)cc1 | 0%
COc1ccc(C2NC(=S)NC(C)=C2C(=O)Nc2ccc(C)c(Cl)c2)cc1 (centres undefined) | 10%
CC(=O)C1=C(O)C(=O)N(Cc2ccccc2)C1c1ccc([N+](=O)[O-])cc1 (centres undefined) | 12%
O=C(CSc1nc(O)cc(=O)[nH]1)C1CC1 | 11%
Cc1ccc(-c2nc3ccccc3o2)cc1NC(=O)COc1ccccc1C | 50% (active)
COC(=O)c1cc(NC(=S)NC(=O)c2ccccc2)cc(C(=O)OC)c1 | 21%
COc1ccccc1CC(=O)Nc1ccc(F)cc1 | 10%
Cc1cc(-c2ccc(/C=C3/C(=O)NN(c4ccc(F)cc4)C3=O)o2)c([N+](=O)[O-])cc1C | 5%
COc1ccc(-c2cc(C(F)(F)F)n3nc(C(=O)NC(C)C)c(Cl)c3n2)cc1OC | 7%
O=C(Cc1cccc2ccccc12)N/N=C/c1cc(Br)c(O)c(Br)c1O | 0%
CCOC(=O)c1c(NC(=O)COc2ccc(Cl)cc2)sc2c1CCN(C(=O)OCC)C2 | 38%
CCOc1ccc(-c2nc3cc(NC(=S)NC(=O)c4ccccc4Br)ccc3o2)cc1 | 20%
CCOc1cc(/C=C/C(=O)O)c(Br)cc1OC | 8%
COc1ccc(-c2nnc(SCC(=O)c3cccc([N+](=O)[O-])c3)n2-c2ccc(C)cc2)cc1OC | 19%
